Experimental data taken from PubChem BioAssay AID651661 (Broad Institute, 2012).
Among all 350,000 compounds or so, about 2,300 (0.66%) were called active. For the sample, actives were picked, then their nearest neighbours and some compounds at random. Unmarked numbers belong to inactive results.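 Rule for the calls: active = mean inhibition of at least 50% after viability correction, with every replicate also passing that limit; inconclusive = mean reaches 50% but only one of two replicates passes; inactive = the rest.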

Test: blockers of EWS/Fli transcriptional output – A673 cells, NR0B1 luciferase, luminescence, MLPCN library, primary screen (AID 651661);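 note: firefly luciferase signal divided by Alamar Blue viability fluorescence both relative to DMSO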
Conditions: A673 NR0B1-luciferase reporter, viability-normalised; at 12.6 µM; active compounds read high
`COCC(=O)Nc1ccc2c(c1)C(=O)N(C)C[C@@H](OC)[C@@H](C)CN(CC1CCCCC1)[C@@H](C)CO2` showed an inhibition of -0.183%.
`CCCNC(=O)N1CCC2(CC1)CN(C(=O)c1cccnc1)[C@@H](CO)c1[nH]c3cc(OC)ccc3c12` gave an inhibition of -3.43%.
Compound `CCCC#Cc1ccc2c(c1)O[C@H](CN(C)C(=O)C1CCCCC1)[C@H](C)CN([C@H](C)CO)S2(=O)=O` has an inhibition of 9.13%.
With `COc1ccc2c3c([nH]c2c1)[C@@H](CO)N(C(=O)CN1CCOCC1)CC31CCN(C)CC1` the inhibition was -7.25%.
Compound `Cc1ccc(-c2cc(=O)c3ccc(F)cc3[nH]2)cc1` has an inhibition of -5.43%.
For `COc1ccc(NC(=O)C2(C)Cc3c(-c4cccc(NC(C)=O)c4)ccnc3O2)cc1` (configuration not stated), the inhibition was 72% (active).
For `Cc1cc(C(=O)Nc2ccc3c(c2)C(=O)N(C)[C@@H]2CC[C@@H](CC(=O)NC4CCCC4)O[C@@H]2CO3)no1`, the inhibition was 4.52%.
Compound `CN(C)c1ccc2c(c1)[C@@H]1C[C@@H](CC(=O)NCc3ccccn3)O[C@H](CO)[C@@H]1O2` has an inhibition of -4.51%.
For `CN(CCO)c1ccc(/C=N/Nc2nncc3ccccc23)cc1`, the inhibition was 67.2% (active).
For `CO[C@H]1CN(C)C(=O)c2ccc(NS(C)(=O)=O)cc2OC[C@@H](C)N(Cc2ccccc2)C[C@H]1C`, the inhibition was -2.52%.
In the case of `C[C@@H]1CCCCO[C@@H](CN(C)C(=O)c2ccccc2)[C@H](C)CN([C@@H](C)CO)C(=O)c2cc(NS(=O)(=O)c3cn(C)cn3)ccc2O1`, the inhibition is reported as -5.15%.
`O=C(C[C@H]1C[C@H]2c3cc(NC(=O)NC4CCCC4)ccc3O[C@H]2[C@H](CO)O1)NCCc1ccccc1` gave an inhibition of -0.115%.
Work on `Cc1cc(C(=O)Nc2cccc3c2O[C@H](CN(C)C(=O)Nc2ccccc2)[C@@H](C)CN([C@H](C)CO)C3=O)n(C)n1` yielded an inhibition of -4.28%.
Work on `C[C@@H]1CN([C@H](C)CO)C(=O)Cc2cc(NC(=O)Nc3cccc4ccccc34)ccc2O[C@@H]1CN(C)Cc1ccc(C(F)(F)F)cc1` yielded an inhibition of -4.39%.
In the case of `CN(C)CCN1CCN(c2cc(-c3cccc(Cl)c3)nc3ccnn23)CC1`, the inhibition is reported as 1.41%.
`O=C(Cc1ccccn1)N1CC(=O)N2[C@H](CO)[C@H](c3ccc(C#CCC4CCCC4)cc3)[C@@H]2C1` gave an inhibition of -3.29%.
In the case of `N#C[C@@H]1[C@H](c2ccccc2-c2ccccc2F)[C@@H](CO)N1C(=O)c1ccccn1`, the inhibition is reported as 31.4%.
In the case of `C[C@@H]1CCCCO[C@@H](CN(C)Cc2ccncc2)[C@H](C)CN([C@H](C)CO)C(=O)c2cc(NC(=O)CCC(F)(F)F)ccc2O1`, the inhibition is reported as -2.85%.
In the case of `CC(C)CNC(=S)Nc1ccc(F)cc1`, the inhibition is reported as 86.6% (active).
In the case of `COc1ccc(-c2ccccc2[C@@H]2[C@@H](C#N)N(C(=O)NC3CCCC3)[C@H]2CO)cc1`, the inhibition is reported as 4.32%.
For `O=C(Nc1ccccc1F)N[C@H]1CC[C@@H](CCNS(=O)(=O)c2ccc(F)cc2)O[C@@H]1CO`, the inhibition was 4.92%.
For `COc1ccccc1CNC(=O)C[C@H]1C[C@H]2c3cc(NS(=O)(=O)c4ccc(F)cc4)ccc3O[C@H]2[C@@H](CO)O1`, the inhibition was -1.41%.
`N#C[C@@H]1[C@H](c2ccc(-c3cccnc3)cc2)[C@H](CO)N1C(=O)C1CC1` gave an inhibition of -1.35%.
Work on `COc1ccc2c3c(n(C)c2c1)[C@@H](CO)N(CC1CC1)CC31CCN(C(=O)c2ccc3c(c2)OCO3)CC1` yielded an inhibition of 17.4%.
With `CCC(=O)Nc1ccc(Nc2nc(Cl)nc(Nc3ccc(NC(=O)CC)cc3)n2)cc1` the inhibition was 7.36%.
For `C[C@H](CO)N1C[C@H](C)[C@@H](CN(C)CC2CC2)Oc2ccc(NS(=O)(=O)c3cn(C)cn3)cc2CC1=O`, the inhibition was -13.9%.
Compound `O=C(C[C@@H]1CC[C@H]2[C@@H](COC[C@H](O)CN2Cc2ccc(F)cc2)O1)N1CCc2ccccc2C1` has an inhibition of 2.81%.
For `CCCNC(=O)N1[C@@H]2Cn3c(ccc(-c4ccc(OC)cc4)c3=O)[C@H]1[C@@H](C(=O)NC1CCC1)[C@@H]2CO`, the inhibition was 0.758%.
With `O=C(C[C@@H]1C[C@H]2c3cc(NC(=O)C4CCOCC4)ccc3O[C@H]2[C@@H](CO)O1)NCCN1CCCCC1` the inhibition was -1.07%.
In the case of `Cc1cc(-c2ccc(C)c(S(=O)(=O)Nc3ccc(S(N)(=O)=O)cc3)c2)on1`, the inhibition is reported as 5.81%.
`NC(=O)c1ccc(NC(=O)COC(=O)c2c3c(nc4ccccc24)/C(=C\c2ccc4c(c2)OCO4)CCC3)cc1` gave an inhibition of -2.89%.
`CCC(=O)N(C)C[C@H]1Oc2cc(C#CCOC)ccc2S(=O)(=O)N([C@H](C)CO)C[C@H]1C` gave an inhibition of -9.57%.
For `O=C(C1CCC1)N1CC[C@@H]2[C@H]1c1cc(C#Cc3ccc(F)cc3)ccc1N[C@@H]2CO`, the inhibition was 11%.
With `COc1ccc(OC)c(Cc2cnc3nc(N)nc(N)c3c2C)c1` the inhibition was 62.9% (active).
In the case of `CC1(C(=O)NCc2ccco2)Cc2c(-c3ccc4c(c3)OCO4)ccnc2O1` (configuration not stated), the inhibition is reported as 57.5% (active).
`COc1ccc(-c2noc(CNC(=O)C(C)Oc3ccccc3)n2)cc1` (configuration not stated) showed an inhibition of -7.08%.
`Cc1ccccc1S(=O)(=O)N1[C@@H]2CNC[C@H]1C2c1ccc(-c2cccnc2)cc1` (some centres not stated) showed an inhibition of -4.81%.
For `CC(=O)Nc1cccc(-c2ccnc3c2CC(C)(C(=O)NCc2ccco2)O3)c1` (configuration not stated), the inhibition was 47.3%.
In the case of `COCC(=O)N1CC(=O)N2[C@H](CO)[C@@H](c3ccc(C#CC4CCCC4)cc3)[C@H]2C1`, the inhibition is reported as -0.851%.
Compound `Cc1ccc(-n2c(-c3ccc(Cl)cc3)n[nH]c2=S)cc1` has an inhibition of 3.61%.
In the case of `C=C(C)C(=O)O[C@H]1C/C(C)=C\C(=O)/C=C(\C)[C@H](O)[C@@H]2OC(=O)C(=C)[C@@H]21`, the inhibition is reported as 74% (active).
In the case of `O=C(C1CCCC1)N1CC(=O)N2[C@H](CO)[C@H](c3ccc(Br)cc3)[C@H]2C1`, the inhibition is reported as -4.8%.
With `N#C[C@@H]1[C@@H](c2ccc(C#Cc3cccc(F)c3)cc2)[C@H](CO)N1C(=O)C1CCOCC1` the inhibition was -36%.
In the case of `COCC#Cc1ccc(CC[C@H]2O[C@H]3CC[C@@H](CO)O[C@H]3C[C@H]2NC(=O)Nc2c(C)noc2C)cc1`, the inhibition is reported as -3.3%.
For `O=C(NCc1cccc(F)c1)[C@H]1[C@H](CO)[C@H]2Cn3c(cccc3=O)[C@@H]1N2`, the inhibition was -7.63%.
For `COc1ccc(CN(C)C[C@H]2OCCCC[C@H](C)Oc3ccc(NS(C)(=O)=O)cc3C(=O)N([C@H](C)CO)C[C@@H]2C)cc1`, the inhibition was 1.53%.
For `C[C@@H](NC(=O)C[C@H]1CC[C@H]2[C@H](COc3ccc(NS(=O)(=O)c4ccc(Cl)cc4)cc3C(=O)N2C)O1)c1ccccc1`, the inhibition was 13.8%.
For `Oc1c(Cl)cc(Cl)c(Cl)c1Cc1c(O)c(Cl)cc(Cl)c1Cl`, the inhibition was 50.1% (active).
`COc1ccc(NC(=O)Nc2ccc3c(c2)C(=O)N([C@@H](C)CO)C[C@H](C)[C@H](CN(C)Cc2ccc(C(F)(F)F)cc2)OCCCC[C@H](C)O3)cc1` gave an inhibition of 6.84%.
With `CC(C)OC(=O)c1ccc(NCc2cc(O)ccc2O)cc1Cl` the inhibition was 59.4% (active).
In the case of `Cc1ccc(CCC(=O)Nc2ncc(Cc3cc(Cl)ccc3Cl)s2)o1`, the inhibition is reported as 54% (active).
In the case of `CCCc1cc(=O)[nH]c(SCC(=O)N2C(C)CCCC2C)n1` (configuration not stated), the inhibition is reported as -0.113%.
For `C=CCn1c(C)cc(C2=NNC(=NCC)SC2)c1C`, the inhibition was 91.7% (active).
With `O=C(C[C@@H]1CC[C@H](NC(=O)C2CC2)[C@H](CO)O1)NCc1ccccc1Cl` the inhibition was -4.63%.
`COc1ccccc1NC(=O)N1CC(=O)N2[C@H](C1)[C@H](c1ccc(C#Cc3ccccc3)cc1)[C@@H]2CO` gave an inhibition of 0.577%.
With `Cc1ccc2[nH]c(=O)c(CC(=O)O)c(-c3ccccc3)c2c1` the inhibition was -1.99%.
Compound `CO[C@H]1CN(C)C(=O)c2ccc(NC(=O)NC(C)C)cc2OC[C@H](C)N(Cc2cncnc2)C[C@@H]1C` has an inhibition of -9.44%.
`CCc1nc2ccccc2c(C(=O)NCc2ccc(OC)cc2)c1C` showed an inhibition of 22.9%.
For `C[C@H](CO)N1C[C@H](C)[C@@H](CN(C)Cc2ccc(-c3ccccc3)cc2)Oc2ccc(NC(=O)CCC(F)(F)F)cc2CC1=O`, the inhibition was 72.1% (active).
For `C=CCOc1ccc(/C=C2\SC(=S)N(CCC(=O)O)C2=O)cc1`, the inhibition was 78.5% (active).
In the case of `Cc1ccc2nc(-c3ccc(Br)cc3)cn2c1`, the inhibition is reported as 71.9% (active).
`CC(C)C(=O)Nc1ccc2c(c1)C(=O)N(C)[C@H]1CC[C@H](CC(=O)NCc3ccc(F)cc3)O[C@H]1CO2` gave an inhibition of -4.82%.
For `N#C[C@@H]1[C@H](c2ccc(C#Cc3cccc(F)c3)cc2)[C@@H](CO)N1C(=O)C1CCCC1`, the inhibition was 59.3% (active).
Compound `CCC(=O)Nc1ccc2c(c1)C(=O)N(C)C[C@H](OC)[C@@H](C)CN(C(=O)c1cnccn1)[C@@H](C)CO2` has an inhibition of 4.08%.
`COc1ccc(CN(C)C[C@@H]2OCCCC[C@H](C)Oc3ccc(NC(=O)c4ccccc4)cc3C(=O)N([C@H](C)CO)C[C@H]2C)cc1` gave an inhibition of 4.63%.
`C[C@@H]1CN([C@@H](C)CO)C(=O)Cc2cc(NC(=O)C3CCCCC3)ccc2O[C@@H]1CN(C)Cc1ccc(C(=O)Nc2ccccc2N)cc1` showed an inhibition of 12.7%.
Work on `COc1cccc(-c2cnc3c(NC(C)=O)cc(-c4cc(F)ccc4OC)cn23)c1` yielded an inhibition of 41.5%.
For `CCOc1ccc(C(=O)NC(=S)Nc2ccc(N3CCOCC3)c(Cl)c2)cc1[N+](=O)[O-]`, the inhibition was 72% (active).
With `CO[C@H]1CN(C)C(=O)c2cc(NC(C)=O)ccc2OC[C@H](C)N(C(=O)CN(C)C)C[C@@H]1C` the inhibition was -2.59%.
For `CCn1c(/C=N/NC(=O)c2ccc(OC)cc2)nc2ccccc21`, the inhibition was 75.2% (active).
In the case of `Cc1cc(C)nc(S/C=C/C(=O)c2ccccc2)n1`, the inhibition is reported as 50.2% (active).
In the case of `COc1ccc(-c2nc(CCNC(=O)c3ccc(Br)o3)cs2)cc1`, the inhibition is reported as -1.15%.
